# ROC1-CUL1 inh: blocks human RBX1-Cullin-1 di-ubiquitin formation; in vitro K48 di-Ub FRET, acceptor:donor ratio, 45 min; inhibition, % at 10 µM; hit rate 0.6% among 140,000; AID 1347404; in the data active means inhibition above about 25%
# Target sequence (P62877 whole entry, looked up): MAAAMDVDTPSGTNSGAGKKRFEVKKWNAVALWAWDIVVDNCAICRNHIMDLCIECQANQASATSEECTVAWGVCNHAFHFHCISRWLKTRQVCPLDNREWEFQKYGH
# Target sequence (Q13616 whole entry, looked up): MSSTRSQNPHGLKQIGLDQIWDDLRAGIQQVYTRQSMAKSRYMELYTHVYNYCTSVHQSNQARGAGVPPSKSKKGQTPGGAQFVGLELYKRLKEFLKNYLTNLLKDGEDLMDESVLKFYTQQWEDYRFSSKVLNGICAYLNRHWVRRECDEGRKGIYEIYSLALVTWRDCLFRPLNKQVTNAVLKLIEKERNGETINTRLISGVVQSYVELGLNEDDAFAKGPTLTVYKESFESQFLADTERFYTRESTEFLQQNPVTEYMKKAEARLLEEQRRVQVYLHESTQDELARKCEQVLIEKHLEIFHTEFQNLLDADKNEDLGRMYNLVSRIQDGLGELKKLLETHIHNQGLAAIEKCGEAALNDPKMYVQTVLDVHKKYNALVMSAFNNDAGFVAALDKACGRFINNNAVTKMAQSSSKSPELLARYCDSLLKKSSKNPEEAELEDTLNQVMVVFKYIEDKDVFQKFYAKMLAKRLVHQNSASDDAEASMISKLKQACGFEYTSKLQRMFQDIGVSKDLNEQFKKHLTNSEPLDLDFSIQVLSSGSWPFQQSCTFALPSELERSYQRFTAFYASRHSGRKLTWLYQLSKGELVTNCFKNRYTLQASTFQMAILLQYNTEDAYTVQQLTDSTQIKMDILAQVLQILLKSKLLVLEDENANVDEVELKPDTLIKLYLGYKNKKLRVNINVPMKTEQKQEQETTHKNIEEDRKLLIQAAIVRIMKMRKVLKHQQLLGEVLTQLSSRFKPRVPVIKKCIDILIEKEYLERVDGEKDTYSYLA
# Active calls of the source: *. The entries come from a sample that favours hits as a whole.
SMILES,ROC1-CUL1 inh
O=C(NC(Nc1cccc(C(F)(F)F)c1)C(Cl)(Cl)Cl)c1ccc(Br)cc1 (configuration not stated),2
O=C(NCc1c(Cl)c(Cl)cc(Cl)c1OC(=O)c1ccccc1[N+](=O)[O-])c1ccccc1,-9
COCCN1C(=O)/C(=C/c2ccccc2OCc2cccc(C(=O)O)c2)SC1=Nc1ccccc1,68*
N#CC1C(=O)N=CC(/C=N/N=C/c2ccccc2)C1=Nc1ccccc1 (configuration not stated),1
c1ccc(COn2nnc3ccccc32)cc1,3
CCN1CCN(CC(O)COC2CC(C)CCC2C(C)C)CC1 (configuration not stated),8
Cc1nc2c(Cl)cc(Cl)cc2c2c1CCS2,-15
CC1=NN(c2ccccc2)C(=O)/C1=C\c1ccc(C(C)(C)C)cc1,40*
C=CCn1c(=O)/c(=C2/Sc3ccc(OC)cc3N2CC)s/c1=C1/C(=O)N(c2ccccc2)C(=S)N1c1ccccc1,6
Cc1cc(/C=C2\C(=O)NC(=S)N(c3cccc(F)c3)C2=O)c(C)n1-c1cccnc1,78*
COc1ccc(-c2csc(-n3[nH]c(-c4ccc([N+](=O)[O-])cc4)c(N=Nc4c(Cl)cc([N+](=O)[O-])cc4Cl)c3=O)n2)cc1,5
O=C(c1ccc(N2CCC(NC(c3ccncc3)c3ccc(Cl)cc3)CC2)cc1)N1CCOCC1 (configuration not stated),-8
CCOC(=O)c1c(C)sc(-c2c(-c3ccc4c(c3)OCCO4)[nH]c3c2c(=O)[nH]c(=O)n3C)c1O,30*
CCOC(=O)c1ccc(NCc2cc(Br)c(OCc3ccc(Cl)cc3Cl)c(OCC)c2)cc1,-14
O=C1NC(=O)C2(COC(c3cccc(Br)c3)OC2)S1 (configuration not stated),2
O=C1Oc2ccccc2C(=O)C1C(c1cccc(O)c1)C1C(=O)Oc2ccccc2C1=O (configuration not stated),13
CCCCCCN1C(=O)NC(=O)/C(=C\c2ccc3c(c2)OCO3)C1=O,7
COCCCNS(=O)(=O)c1cc(C)ccc1OC,5
COc1ccc(NC(=O)CN2C(=O)S/C(=C/c3cccn3-c3ccc(C)c(C)c3)C2=O)cc1,-2
C/C(=N\N=C1/SC(=Nc2ccccc2)C(=Nc2ccccc2)N1c1ccccc1)c1cc2ccccc2oc1=O,7
CCOc1cccc(-c2cc(C(=O)N/N=C/c3cc(C(C)(C)C)c(O)c(C(C)(C)C)c3)c3ccccc3n2)c1,-8
COc1cc(OS(=O)(=O)c2ccc(C)cc2)cc2oc(C)cc(=O)c12,1
CCC/C(=N\NC(=O)c1csc2ccccc12)c1ccc(Cl)s1,-8
Cc1ccccc1C(c1ccccc1)N(C)C (configuration not stated),-7
CN(C)c1ccc(/C=C/C(=O)c2ccc3c4c(cccc24)CC3)cc1,4
SMILES,ROC1-CUL1 inh
COc1cccc2cc(C(=O)Nc3ccc(S(=O)(=O)N4CCN(C)CC4)cc3)c(=O)oc12,4
Cc1cccc(COc2cccc(C3(C)NC(=O)NC3=O)c2)c1 (configuration not stated),0
Cc1cc(/C=C2\C(=O)NC(=S)N(c3ccccc3F)C2=O)c(C)n1-c1ccc(C(=O)O)c(Cl)c1,86*
CCn1c(CNC(=O)COc2c(C)cccc2C)nnc1SCC(=O)Nc1ccc(C)c(Cl)c1,3
O=C(/C=C/c1ccco1)CC1(O)C(=O)N(Cc2ccccc2Cl)c2ccccc21 (configuration not stated),5
CN1C(=O)C(C=NCc2ccccc2)c2ccccc21 (configuration not stated),-2
Cc1[nH]n(-c2ccccc2)c(=O)c1C(C[N+](=O)[O-])c1ccc(Cl)cc1 (configuration not stated),2
CCOc1cc(/C=C2/C(=O)N(c3cccc(C(F)(F)F)c3)N=C2C)ccc1OCc1ccccc1,8
CCOc1ccc2nc(N3C(=O)C(=O)C(C(=O)c4cc5ccccc5o4)C3c3cccc(Oc4ccccc4)c3)sc2c1 (configuration not stated),-2
COc1cccc(N2CC(NC(=O)/C=C\c3ccc(OC)c(OC)c3)CC2=O)c1 (configuration not stated),-13
C=CCc1cc(/C=C2\C(=O)NC(=O)N(c3cc(OCC)ccc3OCC)C2=O)cc(OCC)c1O,8
CC1=NC(=O)NC(c2cn(-c3ccccc3)nc2-c2cccs2)C1C(=O)OCc1ccccc1 (configuration not stated),-5
Cc1sc(NC(=O)c2ccco2)c(C(c2ccccn2)N2CCCCC2)c1C (configuration not stated),2
COc1cc(/C=C2\SC(=Nc3cccc(Br)c3)NC2=O)ccc1OCC(=O)O,30*
CCOc1ccc(S(=O)(=O)N2CCC(Cc3ccccc3)CC2)cc1,59*
Cc1cc(Cl)ccc1NC(=O)CN1CCC(C)CC1,1
COC(=O)C1C(=N)OC2=C(C(=O)CC(C)(C)C2)C1c1ccccc1 (configuration not stated),-10
COc1ccc2ccccc2c1CN(C)Cc1nc(-c2ccccc2NS(C)(=O)=O)oc1C,4
CCOC(=O)c1cc(-c2ccc(C(c3c(C)[nH][nH]c3=O)c3c(C)[nH][nH]c3=O)o2)ccc1Cl,67*
Cc1ccc(C(=O)Nn2c(CCC(=O)O)ccc2-c2ccc(Cl)cc2)cc1,-15
Cc1ccc(-c2ccccc2)n1-c1ccc(Cl)c(C(=O)O)c1,1
COc1cc(C(=O)NC(=S)NNC(=O)COc2ccc(C)cc2C)cc(OC)c1OC,-7
COc1ccc(N2C(=O)C(=Nc3ccc(F)cc3)C(Cl)C2=O)cc1 (configuration not stated),2
O=C(O)c1ccccc1-c1c2cc(Cl)c(=O)cc-2oc2c1CC(Cl)C(O)=C2 (configuration not stated),129*
O=C1S/C(=C\c2ccc(Sc3ccccc3)o2)C(=O)N1c1ccc(Cl)cc1,-4
SMILES,ROC1-CUL1 inh
O=C1C(=Nc2ccc(F)cc2)C(N2CCOCC2)C(=O)c2ccccc21 (configuration not stated),50*
CCCCOc1ccc(C2C(C(=O)c3cc4ccccc4o3)C(=O)C(=O)N2c2nc3c(C)cc(C)cc3s2)cc1 (configuration not stated),2
C=CCN1C(=O)/C(=C/c2ccc(OCc3ccc(Cl)cc3)cc2)C(=O)NC1=S,8
COc1ccccc1NC(=O)C1C(C)=Nc2nc(SCc3ccccc3)nn2C1c1cccc(O)c1 (configuration not stated),5
COc1ccc2c(c1)-c1c(ssc1=Nc1ccc(Br)cc1)C(C)(C)N2,4
Cc1cccc2c1OC(=O)C(C(c1ccc(Cl)cc1)C1C(=O)Oc3c(C)cccc3C1=O)C2=O (configuration not stated),78*
CCCCN1C(=O)C(=Cc2ccco2)C(=O)N(CCCC)C1=S,99*
COc1ccc(/C=C2\N=C(c3ccc(I)cc3)OC2=O)c(OC)c1OC,-7
CC(C)C(C(=O)O)N1C(=O)/C(=C\c2ccco2)SC1=S (configuration not stated),102*
COc1ccc(C(=O)N2CCC3(CC2)OCCO3)cc1OC,-7
COc1ccccc1-n1c(O)c(C=C2C=Nc3ccccc32)c(=O)[nH]c1=S,15
O=C(CC(c1ccccc1)c1ccccc1F)N1CCC(N2CCOCC2)CC1 (configuration not stated),-3
O=C(CSc1ccc(Cl)cc1)Nc1cc(C(F)(F)F)ccc1N1CCOCC1,6
N#CC1C(=N)N(c2cccc(Cl)c2)C2=C(C(=O)CCC2)C1c1cc(CN2CCOCC2)cs1 (configuration not stated),-9
Cc1ccc(N2C(=O)/C(=C/c3ccc(N4CCN(C)CC4)o3)C(=O)NC2=S)cc1,-4
CC(=O)N1c2ccccc2C2(O)N=C(C)SC12 (configuration not stated),44*
COC(=O)c1c(-c2ccc(Br)cc2)csc1NC(=O)c1cc([N+](=O)[O-])ccc1Cl,-5
CCOC(=O)c1cccc2c1N[C@@H](c1ccc(F)cc1)[C@H]1CC=C[C@@H]21,10
O=C1NC(=S)N=C1Cc1cc(Br)cc(Br)c1O,7
Cc1ccc(S(=O)(=O)N=C2CC(=NCc3ccccc3)C(=O)c3ccccc32)c(C)c1,-13
CSc1nnc(-c2ccccc2N=CC2C(=O)N(c3ccccc3)N=C2C)c(=O)[nH]1 (configuration not stated),2
